The nature of assay [1]: qHTS assay to identify small molecule antagonists of the glucocorticoid receptor (GR) signaling pathway - cell viability counter screen (AID 720693). Further: nearly all actives have a fitted effect of over 55% in size. Further: potency means the concentration at half of the fitted maximal effect. In general terms: Quantitative high-throughput screening tests each substance at several concentrations.
A short description of assay [2]: qHTS assay for identifying genotoxic compounds that show differential cytotoxicity against isogenic chicken DT40 cell lines with known DNA damage response pathways - wild type cell line (AID 743012). Further: nearly all actives have a fitted effect of over 60% in size. Further: potency means the concentration at half of the fitted maximal effect. In a few lines:
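300 wt DT40 cells/well; cpd (DMSO) pintool-transferred after ~0.5 h at 37 C/5% CO2; 40 h incubation; CellTiter-Glo added, 30 min RT; luminescence read.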

The nature of assay [3]: qHTS assay for identifying genotoxic compounds that show differential cytotoxicity against isogenic chicken DT40 cell lines with known DNA damage response pathways - Rev3 mutant cell line (AID 743014). Further: nearly all actives have a fitted effect of over 55% in size. Further: potency means the concentration at half of the fitted maximal effect.
The nature of assay [4]: qHTS assay for identifying genotoxic compounds that show differential cytotoxicity against isogenic chicken DT40 cell lines with known DNA damage response pathways - Rad54/Ku70 mutant cell line (AID 743015). Further: nearly all actives have a fitted effect of over 60% in size. Further: potency means the concentration at half of the fitted maximal effect.
Assay [5] can be described thus: qHTS assay to identify small molecule antagonists of the androgen receptor (AR) signaling pathway - cell viability counter screen (AID 743033; further: nearly all actives have a fitted effect of over 45% in size; further: potency means the concentration at half of the fitted maximal effect).
A short description of assay [6]: qHTS assay to identify small molecule antagonists of the androgen receptor (AR) signaling pathway using the MDA cell line - cell viability counter screen (AID 743041; further: nearly all actives have a fitted effect of over 45% in size; further: potency means the concentration at half of the fitted maximal effect). The method, boiled down:
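Cytotoxicity counter screen: MDA-kb2 AR-luc cells, compound + R1881, 16 h, 37C, 0% CO2; CellTiter-Fluor added at 15.5 h, fluorescence read after 30 min.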

For assay [7], the target named is Androgen receptor (Homo sapiens) (UniProt P10275). Kind of assay: qHTS assay to identify small molecule antagonists of the androgen receptor (AR) signaling pathway (AID 743035; active means well fitted inhibition curve with a large enough effect in the signal ratio in the repeat runs, not every such curve was filed as active; the % refers to the signal ratio). In a few lines: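 In this cell-based reporter screen, compounds were tested in concentration series against R1881-activated HEK293 cells expressing beta-lactamase under UAS control; after 16 h at 37C, FRET substrate was added and fluorescence read 2 h later.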

Assay [8] shares this target. Kind of assay: qHTS assay to identify small molecule agonists of the androgen receptor (AR) signaling pathway (AID 743036; active means well fitted activation curve with a large enough effect in the signal ratio in the repeat runs, with a control signal flat, not every such curve was filed as active; the % refers to the signal ratio). The method, boiled down: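 Fluorescence from a beta-lactamase FRET substrate served as read-out in AR-UAS-bla GripTite HEK293 cells. Cells were treated with DMSO-dissolved compounds for 16 h at 37C, then with LiveBLAzer B/G substrate for 2 h at room temperature.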

For assay [9] the target is unchanged. Briefly: qHTS assay to identify small molecule agonists of the androgen receptor (AR) signaling pathway using the MDA cell line (AID 743040; further: nearly all actives have a fitted effect of over 20% in size). In a few lines: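 Luciferase read-out, ONE-Glo, 30 min RT. Cells: MDA-kb2 AR-luc, MMTV promoter with AR and GR response elements. Compound exposure 16 h, 37C, 0% CO2, after 5 h pre-incubation. qHTS agonist mode.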
Assay [10] has the same target. Kind of assay: qHTS assay to identify small molecule antagonists of the androgen receptor (AR) signaling pathway using the MDA cell line (AID 743042; further: nearly all actives have a fitted effect of over 55% in size). In a few lines: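 MDA-kb2 breast carcinoma cells carrying MMTV-luciferase (AR/GR responsive) were co-treated with compounds and the agonist R1881 for 16 h at 37C. Inhibition read as ONE-Glo luminescence; CellTiter-Fluor fluorescence measured in parallel for cytotoxicity.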

“And” between values parts separate entries of the source, which are not always exact repeats. Equal entries are not always repeated. Records with an inconclusive call do not appear. Some structures have more than one record in an assay (separate samples or runs), and their calls can disagree. The source made the active and inactive calls. Unless noted, the call rests on the fitted dose curve; in most records, active means well fitted curve in the direction sought with a large enough effect in the repeat runs; inconclusive means weak or mixed curves; inactive means no such curve, though single readings can be large; an effect the other way counts as inactive or inconclusive.

Sequence of Androgen receptor (Homo sapiens) (P10275 whole entry, looked up): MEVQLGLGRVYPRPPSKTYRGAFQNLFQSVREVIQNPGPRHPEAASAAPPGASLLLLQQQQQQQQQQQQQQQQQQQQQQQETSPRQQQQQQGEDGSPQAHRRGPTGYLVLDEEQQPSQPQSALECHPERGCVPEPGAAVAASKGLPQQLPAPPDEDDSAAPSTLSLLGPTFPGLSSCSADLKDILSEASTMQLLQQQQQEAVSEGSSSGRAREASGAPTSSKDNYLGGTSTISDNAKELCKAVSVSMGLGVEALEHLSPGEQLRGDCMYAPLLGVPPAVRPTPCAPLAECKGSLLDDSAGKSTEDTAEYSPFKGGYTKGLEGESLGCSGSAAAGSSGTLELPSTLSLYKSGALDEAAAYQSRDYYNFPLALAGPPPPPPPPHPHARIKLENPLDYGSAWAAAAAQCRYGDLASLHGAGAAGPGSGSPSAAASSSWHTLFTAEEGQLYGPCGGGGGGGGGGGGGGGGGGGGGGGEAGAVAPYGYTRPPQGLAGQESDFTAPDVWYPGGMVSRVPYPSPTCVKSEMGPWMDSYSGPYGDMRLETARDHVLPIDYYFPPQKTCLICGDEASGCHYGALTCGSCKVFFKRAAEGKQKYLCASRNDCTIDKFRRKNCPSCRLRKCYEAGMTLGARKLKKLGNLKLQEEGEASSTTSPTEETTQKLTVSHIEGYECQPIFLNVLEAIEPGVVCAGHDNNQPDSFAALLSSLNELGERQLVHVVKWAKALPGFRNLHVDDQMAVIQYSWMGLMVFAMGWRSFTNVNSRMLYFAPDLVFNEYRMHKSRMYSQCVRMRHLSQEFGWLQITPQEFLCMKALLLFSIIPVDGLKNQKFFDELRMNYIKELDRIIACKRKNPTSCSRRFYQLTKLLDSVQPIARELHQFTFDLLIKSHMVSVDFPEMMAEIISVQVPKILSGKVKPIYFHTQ

As for `CCCCNC(N)=O`, the Potency entry in assay [1], in [2], in [3], in [4], in assay [5] and in assay [6] was “inactive” throughout.

With `Nc1c(S(=O)(=O)O)cc(Br)c2c1C(=O)c1ccccc1C2=O`, the Potency result in [1], in assay [2], in assay [3], in [4] and in assay [5] was “inactive” each time. Further, the Potency in assay [6] was 30.6 µM (active).

`Cc1cc(Cc2ccc(N)c(C)c2)ccc1N`: the Potency entry in assay [1], in assay [5] and in assay [6] was “inactive” each time. The Potency was 61.1 µM (active) in [2]; 68.6 µM (active) and 54.5 µM (active) in [3]; 61.1 µM (active) and 68.6 µM (active) in assay [4].

In the case of `c1ccc2ccccc2c1`, the Potency entry in assay [1], in assay [2], in assay [3], in assay [4], in assay [5] and in assay [6] was “inactive” in each case.

Turning to `O=C(Cl)c1c(Cl)c(Cl)c(C(=O)Cl)c(Cl)c1Cl`, the Potency result in [1], in [2], in assay [3], in [4], in [5] and in assay [6] was “inactive” in each case.

In the case of `OC[C@@H](O)[C@@H](O)[C@H](O)[C@@H](O)CO`, the Potency result in assay [1], in assay [2], in [3], in assay [4], in [5] and in assay [6] was “inactive” throughout.

Take `CC#C[C@]1(O)CC[C@H]2[C@@H]3CCC4=CC(=O)CCC4=C3[C@@H](c3ccc(N(C)C)cc3)C[C@@]21C`: the Potency is 5.35 µM (active) in [1]; 5.96 µM (active) and 30.6 µM (active) in [2]; 9.44 µM (active) and 48.6 µM (active) in [3]; 5.96 µM (active) and 21.7 µM (active) in assay [4].

For the compound `Cc1ccc(N)c(S(=O)(=O)O)c1`, the Potency result in [1], in assay [2], in assay [3], in assay [4], in [5] and in assay [6] was “inactive” each time.

Consider `C[C@@H]1O[C@@H](OC[C@H]2O[C@@H](Oc3c(-c4ccc(O)c(O)c4)oc4cc(O)cc(O)c4c3=O)[C@H](O)[C@@H](O)[C@@H]2O)[C@H](O)[C@H](O)[C@H]1O`, for which the Potency entry in assay [1], in assay [2], in assay [3], in [4], in assay [5] and in assay [6] was “inactive” throughout. For the same compound, the compound was classed as inactive in assay [7], in assay [8], in [9] and in assay [10].

As for `OCCOCCOCCOCCO`, the Potency entry in [1], in assay [2], in [3], in [4], in assay [5] and in [6] was “inactive” in each case.

For `CC(C)(C)C(=O)C1C(=O)c2ccccc2C1=O`, the Potency entry in assay [1] and in assay [5] was “inactive” each time. For the same compound, the Potency in assay [2] is 60.5 µM (active) and 12.2 µM (active); in assay [3], “inactive and 13.7 µM (active)”; in assay [4], 13.7 µM (active).

For `CNC[C@H](O)[C@@H](O)[C@H](O)[C@H](O)CO`, the Potency entry in assay [1], in assay [2], in assay [3], in assay [4], in assay [5] and in assay [6] was “inactive” in each case.

In the case of `OCC1CCCO1` (stereo unspecified), the Potency entry in assay [1], in [2], in assay [3], in assay [4], in assay [5] and in assay [6] was “inactive” each time. Besides, the outcome in assay [8], in assay [9] and in assay [10] was inactive.

Take `OCC#CCO`: the Potency result in [1], in [5] and in assay [6] was “inactive” throughout. Besides, the Potency entry in assay [2] is “inactive and 54.5 µM (active)”; in assay [4], “inactive and 48.6 µM (active)”.

Consider `CCCCC(CC)COC(=O)/C=C\C(=O)OCC(CC)CCCC` (stereo unspecified), for which the Potency result in assay [1], in assay [3], in assay [4], in [5] and in assay [6] was “inactive” throughout. Also, the compound was called inactive in [7], in assay [8], in assay [9] and in assay [10].

Regarding `CS(=O)(=O)c1ccc([C@@H](O)[C@@H](CO)NC(=O)C(Cl)Cl)cc1`, the Potency result in assay [1], in assay [5] and in assay [6] was “inactive” in each case. In addition, the Potency is 4.52 µM (active) and 4.92 µM (active) in assay [2]; 7.17 µM (active) and 4.92 µM (active) in assay [4].

As to `O=c1c(-c2ccc(O)cc2)coc2cc(O)ccc12`, the Potency entry in [1], in [3], in assay [4], in assay [5] and in assay [6] was “inactive” each time. The compound was classed as inactive in assay [9] and in [10].

With `O=C1N=C(O)CN1/N=C/c1ccc(-c2ccc([N+](=O)[O-])cc2)o1`, the Potency entry in [1] and in assay [5] was “inactive” in each case. Also, the Potency in assay [2] is 61.1 µM (active); in assay [4], 26.6 µM (active) and 27.3 µM (active).

On to `CC(C)(C)C1CCC(O)CC1` (stereo unspecified), for which the Potency entry in [1], in assay [2], in assay [4], in assay [5] and in assay [6] was “inactive” each time.

Consider `O=S(=O)(Oc1ccc(Cl)cc1Cl)c1ccccc1`, for which the Potency entry in assay [1], in assay [2], in assay [4], in [5] and in assay [6] was “inactive” throughout.

With `Oc1ccc(OCc2ccccc2)cc1`, the Potency result in assay [1], in assay [5] and in [6] was “inactive” in each case. Also, the Potency was 2.54 µM (active) and 8.45 µM (active) in [2]; 4.52 µM (active) and 11.9 µM (active) in assay [4]. The compound was classed as inactive in assay [8], in assay [9] and in assay [10].

Consider `CC(C)(N=C=O)c1cccc(C(C)(C)N=C=O)c1`, for which the Potency entry in assay [1], in assay [2], in [4], in [5] and in assay [6] was “inactive” in each case.

`NCCNCCNCCNCCN`: the Potency result in assay [1], in assay [2], in assay [4], in assay [5] and in assay [6] was “inactive” each time. Further, the outcome in [7], in [8], in assay [9] and in assay [10] was inactive.

Take `CCOC(=O)/C=C\C(=O)OCC`: the Potency entry in assay [1], in [2], in assay [4], in assay [5] and in assay [6] was “inactive” throughout.

In the case of `CC1=CC[C@H]2C[C@@H]1C2(C)C`, the Potency result in [1], in [2], in assay [4], in assay [5] and in assay [6] was “inactive” throughout.

For `O=C(Oc1ccccc1)c1ccc(O)cc1`, the Potency result in [1], in assay [2], in assay [4], in [5] and in assay [6] was “inactive” throughout.

In the case of `Oc1c(Cl)cc(Cl)c(Cl)c1Cl`, the Potency result in assay [1] and in assay [6] was “inactive” in each case. Further, the Potency in [2] was 67.1 µM (active).

Turning to `CCCCCCCCCCCCN`, in assay [1], the Potency result is “inactive”. In addition, the Potency result in [2] is “inactive and 15.4 µM (active)”; in assay [4], “inactive and 19.3 µM (active)”; in assay [5], “inactive and 54.9 µM (active)”.

(Values after PubChem BioAssay (Tox21).)
